This note sets out measurements from PubChem BioAssay.

A number with no mark means an inactive call. For part of these data: Results with a measured potency or affinity are listed apart. Active and inactive are the calls of the source. Unless noted, how the calls were made is not given here.

Assay [1] is described as follows: antimalarial activity against Dd2 strain (AID 2302;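 active means growth inhibition above 50% at the single 2 µM test dose, taken to imply half-maximal potency below 2 µM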;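 further: 0% = DMSO untreated growth and 100% = chloroquine plus artemisinin killed control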). Conditions: P. falciparum Dd2 in RBCs, LDH growth readout, 72 h; at 2 µM; hits give high values.
A short description of assay [2]: HepG2 cytotoxicity, primary screen, cytotoxicity control for P. falciparum antimalarial project, cell-based, ATP luminescence (AID 2303;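 active means inhibition above 50%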;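 further: 0% = DMSO wells and 100% = digitonin-killed cells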). As to conditions: HepG2 viability, 24-48 h, at 10 µM, hits give high values.
For assay [3], the target named is L-lactate dehydrogenase (Plasmodium falciparum (isolate CDC / Honduras)) (UniProt Q27743). Kind of assay: PfLDH activity inhibition – cell lysate, 3D7 strain, counter-screen for P. falciparum growth inhibition project (AID 2304).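 Further: 0% = vehicle and 100% = reference inhibitor.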 As to conditions: P. falciparum 3D7 crude extract, LDH APAD/NBT absorbance; at 2 µM; hits give high values. Background: The purpose of a counterscreen is to sort out artefacts and off-target activity.

Assay [4] is described as follows: inhibition of 3D7 malaria parasite growth – strain 3D7 (AID 2306).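 Further: 0% = DMSO wells and 100% = chloroquine plus artemisinin control wells.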 Conditions: P. falciparum 3D7 erythrocytic growth, LDH absorbance, 72 h; at 2 µM; hits give high values.
Assay [5] addresses Calcium-dependent protein kinase 1 (Plasmodium falciparum (isolate 3D7)) (UniProt P62344). The experiment in a line: PfCDPK1 kinase inhibitors, biochemical, TCAMS library (AID 1159585; cut-off not given, nearly all actives have IC50 up to about 0.98 µM;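 further: inhibitors leave more ATP so luminescence rises with inhibition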). Conditions: recombinant PfCDPK1, Kinase-Glo ATP depletion luminescence. Background: Kinase-Glo measures the ATP left after a reaction by luminescence.
For assay [6], the target named is Plasmodium falciparum protein kinase 6 (PK6, PF3D7_1337100) (UniProt Q8IDW1). Kind of assay: PfPK6 kinase inhibitors, biochemical, TCAMS library (AID 1159586). Conditions: recombinant PfPK6, Kinase-Glo ATP depletion luminescence.
For assay [7], the target named is Protein kinase 7 (PK7), Plasmodium falciparum 3D7 (PF3D7_0213400) (UniProt Q7YTF7). The experiment in a line: inhibition of Plasmodium PK7 catalytic activity – biochemical, TCAMS antimalarial set, Kinase-Glo luminescence (AID 1159587). Conditions: recombinant PfPK7, Kinase-Glo ATP depletion luminescence.
Assay [8] deals with Calcium-dependent protein kinase 4 (Plasmodium falciparum (isolate 3D7)) (UniProt Q8IBS5). The experiment in a line: PfCDPK4 kinase inhibitors, biochemical, TCAMS library (AID 1159588; cut-off not given, nearly all actives have IC50 up to about 0.91 µM). Conditions: recombinant PfCDPK4, Kinase-Glo ATP depletion luminescence.

Usually inhibition stands for the drop in the measured response relative to a control, in per cent.

L-lactate dehydrogenase (Plasmodium falciparum (isolate CDC / Honduras)), sequence (Q27743 whole entry, looked up): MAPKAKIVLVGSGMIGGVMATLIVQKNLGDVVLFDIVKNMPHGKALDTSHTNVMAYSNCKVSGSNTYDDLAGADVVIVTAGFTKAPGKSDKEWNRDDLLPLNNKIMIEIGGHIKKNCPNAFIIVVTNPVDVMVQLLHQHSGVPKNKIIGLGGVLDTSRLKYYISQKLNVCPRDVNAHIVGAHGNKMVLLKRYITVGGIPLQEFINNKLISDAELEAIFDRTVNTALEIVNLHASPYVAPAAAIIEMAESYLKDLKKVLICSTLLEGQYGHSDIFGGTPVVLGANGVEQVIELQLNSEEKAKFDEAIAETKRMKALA
Calcium-dependent protein kinase 4 (Plasmodium falciparum (isolate 3D7)), sequence (Q8IBS5 whole entry, looked up): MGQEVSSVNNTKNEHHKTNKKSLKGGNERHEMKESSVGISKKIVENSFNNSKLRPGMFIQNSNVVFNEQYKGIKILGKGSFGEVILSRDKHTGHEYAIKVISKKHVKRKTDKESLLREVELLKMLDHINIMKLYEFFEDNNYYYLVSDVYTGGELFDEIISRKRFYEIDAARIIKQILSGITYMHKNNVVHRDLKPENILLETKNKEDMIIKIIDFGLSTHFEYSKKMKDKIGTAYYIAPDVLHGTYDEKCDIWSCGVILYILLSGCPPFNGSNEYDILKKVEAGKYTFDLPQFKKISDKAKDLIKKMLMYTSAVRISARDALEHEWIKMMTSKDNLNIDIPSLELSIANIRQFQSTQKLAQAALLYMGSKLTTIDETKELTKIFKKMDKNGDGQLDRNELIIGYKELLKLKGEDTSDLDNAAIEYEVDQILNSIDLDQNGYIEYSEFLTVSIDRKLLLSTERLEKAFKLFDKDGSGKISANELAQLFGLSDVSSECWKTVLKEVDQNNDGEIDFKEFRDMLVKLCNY
Plasmodium falciparum protein kinase 6 (PK6, PF3D7_1337100), sequence (Q8IDW1 1-305): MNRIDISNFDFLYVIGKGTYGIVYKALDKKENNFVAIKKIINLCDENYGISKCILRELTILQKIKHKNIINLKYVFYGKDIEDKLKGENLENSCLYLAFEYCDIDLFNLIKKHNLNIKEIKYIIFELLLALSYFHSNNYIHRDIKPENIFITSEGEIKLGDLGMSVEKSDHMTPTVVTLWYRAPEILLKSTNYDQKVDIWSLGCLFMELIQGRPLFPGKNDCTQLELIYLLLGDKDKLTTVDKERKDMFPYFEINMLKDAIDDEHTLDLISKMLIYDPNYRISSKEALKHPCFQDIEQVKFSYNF
Protein kinase 7 (PK7), Plasmodium falciparum 3D7 (PF3D7_0213400), sequence (Q7YTF7 1-343): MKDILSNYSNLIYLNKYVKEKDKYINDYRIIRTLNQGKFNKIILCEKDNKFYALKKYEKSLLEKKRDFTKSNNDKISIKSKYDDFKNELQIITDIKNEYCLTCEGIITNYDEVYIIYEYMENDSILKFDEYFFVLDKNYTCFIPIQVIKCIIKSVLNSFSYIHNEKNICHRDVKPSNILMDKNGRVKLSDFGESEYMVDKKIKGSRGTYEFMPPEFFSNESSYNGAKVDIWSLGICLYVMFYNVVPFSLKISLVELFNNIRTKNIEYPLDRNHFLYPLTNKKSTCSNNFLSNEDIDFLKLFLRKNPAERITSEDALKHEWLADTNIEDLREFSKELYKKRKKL
Calcium-dependent protein kinase 1 (Plasmodium falciparum (isolate 3D7)), sequence (P62344 whole entry, looked up): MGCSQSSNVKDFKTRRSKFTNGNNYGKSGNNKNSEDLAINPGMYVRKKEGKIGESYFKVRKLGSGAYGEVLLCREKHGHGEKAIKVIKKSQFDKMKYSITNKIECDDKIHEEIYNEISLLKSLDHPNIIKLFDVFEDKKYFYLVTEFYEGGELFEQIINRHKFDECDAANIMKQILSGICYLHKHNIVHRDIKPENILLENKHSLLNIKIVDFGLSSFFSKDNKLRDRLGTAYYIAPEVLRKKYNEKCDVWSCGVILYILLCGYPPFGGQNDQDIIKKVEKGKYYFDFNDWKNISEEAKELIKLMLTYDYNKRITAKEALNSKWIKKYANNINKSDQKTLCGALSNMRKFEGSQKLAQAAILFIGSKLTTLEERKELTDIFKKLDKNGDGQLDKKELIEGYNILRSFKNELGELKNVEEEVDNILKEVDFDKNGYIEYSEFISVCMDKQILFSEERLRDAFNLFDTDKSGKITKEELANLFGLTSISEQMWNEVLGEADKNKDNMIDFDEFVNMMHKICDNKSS

Turning to `Cc1cccc2[nH]c(-c3cccc(-c4cccc(NC(=O)CNc5ccc(C(N)=O)cc5)c4)c3)nc12`, the growth inhibition is 56% (active) in assay [1] and 100% (active) in assay [4]. The inhibition in assay [2] was 15%; in assay [3], 6%. The outcome in assay [5], in assay [6], in assay [7] and in assay [8] was inactive.

For the compound `CN1CCC(N2CCN(Cc3ccc(-c4ccc(-c5nc6ccc(F)cc6[nH]5)s4)cc3)CC2)CC1`, the growth inhibition in assay [1] and in assay [4] was 100% (active) each time. For the same compound, the results for the inhibition in assay [2] and in assay [3] were 62% (active) and 3%, respectively. In addition, the outcome in assay [5], in assay [6], in assay [7] and in assay [8] was inactive.

Regarding `COc1ccc(-n2nc(C)c3c2NC(=O)CC3c2ccccc2OCc2ccc(F)cc2)cc1` (stereo not drawn), the growth inhibition in assay [1] is 65% (active); in assay [4], 93% (active). For the same compound, the inhibition in assay [2] was 53% (active); in assay [3] it was 7%. Also, the result in assay [5], in assay [6], in assay [7] and in assay [8] was inactive.

Regarding `Cc1[nH]c2ccccc2c1C1CCN(CCCCNC(=O)c2ccc(-c3ccc(C#N)cc3)cc2)CC1`, the figures for the growth inhibition in assay [1] and in assay [4] were 97% (active) and 101% (active), respectively. The inhibition is 19% in assay [2] and -3% in assay [3]. Also, the result in assay [5], in assay [6], in assay [7] and in assay [8] was inactive.

For the compound `COc1ccc2nc(-c3ccc(C(=O)NCCCN4CCN(c5cc(Cl)ccc5OC)CC4)cc3OC)[nH]c2c1`, the growth inhibition in assay [1] was 24%; in assay [4], 101% (active). In addition, the inhibition is -5% in assay [2] and 1% in assay [3]. In addition, the outcome in assay [5], in assay [6], in assay [7] and in assay [8] was inactive.

For `O=C(NCc1ccc(Cl)cc1)c1ccc(C(=O)NCC2CCCN2CC2CCCCC2)cc1` (stereo not drawn), the results for the growth inhibition in assay [1] and in assay [4] were 10% and 97% (active), respectively. Further, the inhibition in assay [2] was 21%; in assay [3] it was -11%. Also, the result in assay [5], in assay [6], in assay [7] and in assay [8] was inactive.

With `N#Cc1ccc2c(c1)CCN(CCC1CCC(Nc3ncnc4ccccc34)CC1)C2` (stereo not drawn), the growth inhibition is 96% (active) in assay [1] and 101% (active) in assay [4]. The inhibition in assay [2] was 65% (active); in assay [3], -4%. Further, the result in assay [5], in assay [6], in assay [7] and in assay [8] was inactive.

As to `O=C(Nc1cccc(-c2ccc(-c3nc4ccc(F)cc4[nH]3)cc2)c1)c1csnn1`, the growth inhibition in assay [1] is 31%; in assay [4], 94% (active). The inhibition is 22% in assay [2] and 0% in assay [3]. The result in assay [5], in assay [6], in assay [7] and in assay [8] was inactive.

Take `O=C(/C=C/c1ccc2ccccc2c1)NCCCCCN1CCC(c2c[nH]c3ccccc23)CC1`: the growth inhibition was 4% in assay [1] and 90% (active) in assay [4]. In addition, the inhibition was 18% in assay [2] and 6% in assay [3]. Moreover, the result in assay [5], in assay [6], in assay [7] and in assay [8] was inactive.

Consider `CN(C)CC(O)C(c1ccccc1)c1cccc(Br)c1` (stereo not drawn), for which the growth inhibition was 9% in assay [1] and 98% (active) in assay [4]. The inhibition in assay [2] was 22%; in assay [3] it was -8%. Further, the result in assay [5], in assay [6], in assay [7] and in assay [8] was inactive.

For the compound `CN1CCN(CC2(Nc3nccc(NCc4ccc(Cl)cc4Cl)n3)CCCCC2)CC1`, the growth inhibition in assay [1] was 58% (active); in assay [4], 98% (active). The inhibition was 98% (active) in assay [2] and 0% in assay [3]. Besides, the outcome in assay [5], in assay [6], in assay [7] and in assay [8] was inactive.

For the compound `N#Cc1ccccc1C(=O)N(Cc1cncn1Cc1cccc(F)c1)CC1CC1`, the growth inhibition was 92% (active) in assay [1] and 101% (active) in assay [4]. Also, the results for the inhibition in assay [2] and in assay [3] were 0% and -1%, respectively. For the same compound, the result in assay [5], in assay [6], in assay [7] and in assay [8] was inactive.

Consider `COc1cc(OC)cc(-c2nn(-c3ccc([N+](=O)[O-])cc3Cl)c(=S)n2CC2CCCO2)c1` (stereo not drawn), for which the growth inhibition in assay [1] and in assay [4] was 98% (active) each time. For the same compound, the inhibition in assay [2] was 5%; in assay [3], 0%. For the same compound, the outcome in assay [5], in assay [6], in assay [7] and in assay [8] was inactive.

For the compound `NCc1ccc(CNCc2cccc(-c3ccc(-c4nc5ccc(C(F)(F)F)cc5[nH]4)cc3)c2)cc1`, the growth inhibition in assay [1] was 90% (active); in assay [4] it was 98% (active). Further, the figures for the inhibition in assay [2] and in assay [3] were 13% and -7%, respectively. The outcome in assay [5], in assay [6], in assay [7] and in assay [8] was inactive.

With `CCCCCCc1cc(OC)c(OC)cc1C(C)Nc1ccnc2cc(Cl)ccc12` (stereo not drawn), the growth inhibition was 79% (active) in assay [1] and 95% (active) in assay [4]. The inhibition in assay [2] is 6%; in assay [3], -4%. Besides, the result in assay [5], in assay [6], in assay [7] and in assay [8] was inactive.

Consider `O=C(NCCc1ccccc1)N(Cc1cccc(-c2ccc(CNCc3ccc4c(c3)OCO4)cc2)c1)C1CCN(Cc2ccccc2)CC1`, for which the growth inhibition is 70% (active) in assay [1] and 94% (active) in assay [4]. Also, the inhibition is 11% in assay [2] and -2% in assay [3]. Besides, the outcome in assay [5], in assay [6], in assay [7] and in assay [8] was inactive.

Consider `Cc1cccc2[nH]c(-c3cccc(-c4cccc(CN5CCN(c6ccncc6)CC5)c4)c3)nc12`, for which the values for the growth inhibition in assay [1] and in assay [4] were 96% (active) and 102% (active), respectively. In addition, the values for the inhibition in assay [2] and in assay [3] were 47% and -5%, respectively. Moreover, the outcome in assay [5], in assay [6], in assay [7] and in assay [8] was inactive.

Turning to `CNc1ccc(CNCc2ccc(-c3ccc(-c4nc5c(C)cccc5[nH]4)s3)cc2)cc1`, the growth inhibition is 94% (active) in assay [1] and 101% (active) in assay [4]. Also, the inhibition was 29% in assay [2] and -5% in assay [3]. Besides, the result in assay [5], in assay [6], in assay [7] and in assay [8] was inactive.

In the case of `CC(=O)N[C@H](C(=O)Nc1cccc(-c2ccc(-c3nc4c(C)cccc4[nH]3)s2)c1)C(C)C`, the growth inhibition in assay [1] was 29%; in assay [4], 93% (active). The values for the inhibition in assay [2] and in assay [3] were 33% and 2%, respectively. Also, the outcome in assay [5], in assay [6], in assay [7] and in assay [8] was inactive.

Consider `Cc1ccnc(NC(c2cccc(OCc3ccccc3)c2)c2ccc3cccnc3c2O)c1` (stereo not drawn), for which the growth inhibition in assay [1] was 88% (active); in assay [4], 95% (active). Besides, the figures for the inhibition in assay [2] and in assay [3] were 26% and -2%, respectively. In addition, the result in assay [5], in assay [6], in assay [7] and in assay [8] was inactive.

`O=C(Nc1ccccc1Cl)c1cc2ccccc2cc1O`: the growth inhibition in assay [1] is 72% (active); in assay [4], 94% (active). Further, the inhibition in assay [2] is 2%; in assay [3], -4%. In addition, the outcome in assay [5], in assay [6], in assay [7] and in assay [8] was inactive.
